BLM helicase inh: qHTS Assay for Inhibitors of Bloom's syndrome helicase (BLM); RecQ-like DNA helicase BLM (Homo sapiens), P54132; recombinant BLM DNA unwinding, fluorescence dequenching; Potency, µM (doses to about 56.1 µM), without a hit: top-dose activity change, negative = inhibition, most hits filed as inhibitors; 350,000 tested, 0.2% active; AID 2528, 2010;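 also: potency is read from the fitted curve at half-maximal effect; plate controls were vehicle for no effect and no enzyme for full effect; nearly all actives have a fitted effect of over 35% in size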
RECQ1 inh-1: qHTS Assay for Inhibitors of RecQ-Like Dna Helicase 1 (RECQ1). ATP-dependent DNA helicase Q1 (Homo sapiens), P46063. RECQ1 DNA unwinding, red fluorescence kinetic read. Potency, µM (titrated, usually from 57.3 µM), for inactives: at the highest dose activity, negative = inhibition, hits mostly inhibitors. 240,000 tested, 0.54% active. AID 2549, 2010;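 also: potency is read from the fitted curve at half-maximal effect; plate controls were vehicle for no effect and no enzyme for full effect; nearly all actives have a fitted effect of over 30% in size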
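RECQ1T1 50 nM; forked duplex (20 bp + 30-nt ss tails) 200 nM, ATP 2 mM final; pH 8.0, 2 mM MgCl2, 2.5 ug/ml poly(dI-dC); 15 min compound preincubation; discontinuous kinetic read over 2 h at RT.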
RGS12 GoLoco inh-1: qHTS Assay for Inhibitors of RGS12 GoLoco Motif Activity (Red Fluorophore) | Guanine nucleotide-binding protein G(i) subunit alpha-1 (Homo sapiens), P63096 | Gai1:RGS12 GoLoco peptide FP, rhodamine, 10 min | Potency, µM (series often up to 61.6 µM), for inactives: top-dose activity, negative = inhibition, usual class: inhibitors | 230,000 tested, 0.44% active | AID 880, 2007; active = well fitted inhibition curve with a large enough effect, not every such curve was filed as active; inactive = no such curve, though single readings can be large or run the other way; also: potency is read from the fitted curve at half-maximal effect; % is scaled to controls: 0 for no effect and ±100 for the full control effect; nearly all actives have a fitted effect of over 30% in size
APE1 inh-1: qHTS Assay for Inhibitors of the Human Apurinic/apyrimidinic Endonuclease 1 (APE1); DNA repair nuclease/redox regulator APEX1 (Homo sapiens), P27695; recombinant APE1, TAMRA/BHQ-2 abasic DNA cleavage fluorescence; Potency, µM (series often up to 65.8 µM), for inactives: at the highest dose activity change, negative = inhibition, hits mostly inhibitors; 350,000 tested, 0.35% active;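 also: potency is read from the fitted curve at half-maximal effect; plate controls were vehicle for no effect and reference inhibitor for full effect; nearly all actives have a fitted effect of over 55% in size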
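Substrate: short duplex with […] THF abasic site, 5'-TAMRA and 3'-BHQ-2, 50 nM final. APE1 at 0.75 nM, preincubated 15 min RT with compound. Fluorescence increase from first to third read measured activity.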
KDM4E inh: qHTS Assay for Inhibitors of Human Jumonji Domain Containing 2E (JMJD2E); JMJD2E catalytic domain, FDH-coupled NADH fluorescence (FDH is formaldehyde dehydrogenase); Potency, µM (doses to about 57.1 µM), without a hit: at the top dose activity change, negative = inhibition, usual class: inhibitors; 230,000 tested, 1.6% active; AID 2147, 2009; active = well fitted inhibition curve with a large enough effect, not every such curve was filed as active; inconclusive = small, poorly fitted or top-dose-only effect, or another doubt; inactive = no such curve, though single readings can be large or run the other way;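 also: potency is read from the fitted curve at half-maximal effect; 0% = wells with enzyme and -100% = buffer wells without enzyme; nearly all actives have a fitted effect of over 50% in size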
L3MBTL1 block: qHTS Assay for the Inhibitors of L3MBTL1; Potency, µM (top dose mostly 57.1 µM), for inactives: top-dose activity, negative = inhibition, hits mostly inhibitors; 230,000 tested, 0.66% active; Lethal(3)malignant brain tumor-like protein 1 (Homo sapiens), Q9Y468; AlphaScreen L3MBTL1–H3K9me1 peptide binding; also: potency is read from the fitted curve at half-maximal effect; % is scaled to controls: 0 for no effect and ±100 for the full control effect; nearly all actives have a fitted effect of over 60% in size
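Read-out is AlphaScreen signal from streptavidin donor and nickel chelate acceptor beads (10 ug/mL final each) bridging L3MBTL1 (50 nM) and biotinylated K9-monomethylated H3(1-15) peptide (75 nM), after 30 min compound exposure at room temperature.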
RGS12 GoLoco inh-2: Confirmation qHTS Assay for Inhibitors of RGS12 GoLoco Motif Activity (Red Fluorophore) | shares compounds with RGS12 GoLoco inh-1 | Gai1/rhodamine-RGS12 GoLoco peptide fluorescence polarization | Potency, µM (top dose mostly 57.1 µM), for the others: at the top dose activity, negative = inhibition, most hits filed as inhibitors | 110 tested, 50% active | AID 2390, 2010
APE1 inh-2: Confirmation qHTS Assay for Inhibitors of the Human Apurinic/apyrimidinic Endonuclease 1 (APE1). AID 2572, 2010. purified APE1, fluorogenic abasic-site DNA cleavage. Potency, µM (series often up to 57.1 µM), without a hit: top-dose activity change, negative = inhibition, actives largely listed as inhibitors. 750 tested, 44% active. shares compounds with APE1 inh-1; also: potency is read from the fitted curve at half-maximal effect; % is scaled to controls: 0 for no effect and ±100 for the full control effect; nearly all actives have a fitted effect of over 30% in size
RECQ1 inh-2: Confirmation qHTS Assay for Inhibitors of RecQ-Like Dna Helicase 1 (RECQ1) - Round 2 Cherry Picks; shares compounds with RECQ1 inh-1; recombinant RECQ1 DNA unwinding, red fluorescence; Potency, µM (doses to about 119 µM), inactives show at the top dose activity, negative = inhibition, actives largely listed as inhibitors; 1,100 tested, 15% active; also: potency is read from the fitted curve at half-maximal effect; % is scaled to controls: 0 for no effect and ±100 for the full control effect; nearly all actives have a fitted effect of over 50% in size
Active calls of the source: *; i = inactive; u = inconclusive; x = no result shown; ! = repeats disagree; [ ] = another dose, or the depositor's remark. The entries come from a sample that favours hits as a whole. Unless noted, calls follow the shape of the dose curve; as a rule, active = well fitted curve in the direction sought with a large enough effect; inconclusive = small, poorly fitted or top-dose-only effect, or another doubt; inactive = no such curve, though single readings can be large; an effect the other way counts as inactive or inconclusive.

SMILES	BLM helicase inh	RECQ1 inh-1	RGS12 GoLoco inh-1	APE1 inh-1	KDM4E inh	L3MBTL1 block	RGS12 GoLoco inh-2	others
Cc1nnc2ccc(-c3cccc(NC(=O)Cc4cccs4)c3)nn12	-12.7%	u	11.5%	3.0%	-12.2%	x	x	RECQ1 inh-2=-25.2%
CCOc1ccc(NC(=O)Cn2sc3nc(C)cc(C)c3c2=O)cc1	-1.3%	-5.6%	15.8µM*	2.0%	u	-4.4%	u
O=C(CSc1nc2ccccc2c(=O)[nH]1)Nc1ccc(C(=O)O)cc1	-1.9%	15.8%	-1.2%	-7.0%	2.5%	-5.1%	x	APE1 inh-2=-9.3%
CCCCC[C@H](O)/C=C/[C@@H]1[C@@H](C/C=C\CCCC(=O)OC)[C@@H](O)C[C@H]1O	-19.1%	-0.6%	5.1%	7.2%	3.98µM*	u	x	APE1 inh-2=-14.3%
CCC(C(=O)NCCc1ccc(Cl)cc1)n1nc(C)c2c(C)n(-c3ccccc3)nc2c1=O (stereo not drawn)	-1.9%	x	x	x	x	x	x
CC(=O)N1CCCc2cc(S(=O)(=O)N3CCCC(C(=O)Nc4cc(Cl)ccc4C)C3)ccc21 (stereo not drawn)	-4.2%	x	x	x	x	x	x
COc1ccc(NC(=O)c2c3c(nc4ccccc24)CCC3)cc1S(=O)(=O)N1CCOCC1	u	22.4µM*	2.6%	u	1.4%	31.6µM*	x	RECQ1 inh-2=u
O=C1c2ccc3c4c(ccc(c24)C(=O)N1CCCCO)C(=O)N(CCCCO)C3=O	-0.8%	7.08µM*	25.1µM*	u	u	x	11.2µM*	RECQ1 inh-2=50.1µM*
CN=c1scc(C)n1/N=C/c1ccc(O)cc1O	-3.9%	-10.1%	11.1%	-1.2%	-2.6%	-13.9%	x
O=C(O)C=Cc1ccc(Cn2ccnc2)cc1	-0.2%	-3.7%	1.2%	-4.1%	-8.1%	x	x
Fc1ccc2[nH]c3c(N4CCc5ccccc5C4)ncnc3c2c1	-8.3%	-10.0%	9.4%	11.5%	u	5.6%	x
Cc1n(CC(O)COC2CCCCC2)c2ccccc2[n+]1C (stereo not drawn)	4.4%	3.8%	7.08µM*	7.7%	1.1%	-2.7%	15.8µM*
O=C(CCC(=O)Nc1cc(C(F)(F)F)ccc1Cl)N/N=C\c1cc([N+](=O)[O-])ccc1O	-9.2%	x	x	13.1%	x	x	x
O=C(Nc1nc2ccc([N+](=O)[O-])cc2s1)c1ccco1	-2.8%	0.6%	10.0%	-2.6%	9.8%	18.1%	x
Cc1ccc(C2CC(=O)Oc3cc(C)c(Cl)c(C)c32)cc1 (stereo not drawn)	-11.4%[75.6 µM]	-12.9%[81.1 µM]	-13.1%[88.7 µM]	u	x	x	x
Cc1ccc(C)c(N2CCN(C(=O)CN3C(=O)CSc4c3c(C)nn4-c3ccccc3)CC2)c1	-3.4%	x	x	x	x	x	x
COc1ccc(-c2cc(=O)c3cc(O)ccc3o2)cc1	0.1%	u	-4.7%	1.2%	10.6%	-7.7%	x	RECQ1 inh-2=-17.8%
O=S(=O)(c1ccc(Br)cc1)c1nnn2c1nc(Nc1cccc(C(F)(F)F)c1)c1sccc12	-13.3%	x	x	x	x	x	x
CCOc1ccc(N(CC(=O)N/N=C/c2ccc(OC(C)C)cc2)S(C)(=O)=O)cc1	-8.6%	-3.3%	10µM*	0.3%	1.9%	-2.5%	5.4%[0.0121 µM]
COc1ccc(-c2nc(-c3ccccc3)oc2NC(C)C)cc1	4.3%	1.5%	-2.7%	5.1%	1.6%	x	x
Cc1cc2nc3c(=O)n(C4CCCCC4)c(=O)[nH]c3nc2cc1N	u	-2.2%	-27.8%	-1.8%	-0.2%	-27.2%	u
COc1ccccc1N1C(=O)C=C(Sc2nc(C)cc(C)n2)C1=O	1.8%	-25.4%	1.41µM*	-3.1%	0.8%	-5.5%	u
O=C(N/N=C/c1cccs1)c1[nH]ncc1Br	-1.3%	x	x	2.1%	x	x	x
CCOCc1cnc(C)nc1NCC(=O)c1c(C)n(C)c2ccc(OC)cc12	-2.1%	24.5%	5.01µM*	-7.0%	-12.0%	-11.1%	25.1µM*
Cc1ccc(NC(=O)CSc2nnc(-c3ccc(S(=O)(=O)N4CCOCC4)cc3)n2C)cc1	-2.1%	3.4%	-50.0%	-0.2%	0.7%	u	4.1%
SMILES	BLM helicase inh	RECQ1 inh-1	RGS12 GoLoco inh-1	APE1 inh-1	KDM4E inh	L3MBTL1 block	RGS12 GoLoco inh-2	others
Cc1ccc(NC(=O)Cn2sc3nc(C)cc(C)c3c2=O)c(Cl)c1	2.0%	-7.1%	17.8µM*	1.1%	u	-0.6%	11.2µM*
N#Cc1c(-c2ccc3c(c2)OCO3)no[n+]1[O-]	x	x	x	7.2%	x	x	x
Cc1cc(C)c2nc(-c3ccccn3)cc(C(=O)Nc3ccc(S(=O)(=O)Nc4cc(C)on4)cc3)c2c1	u	25.1µM*	51.5%	u	u	-16.4%	x	RECQ1 inh-2=u
CCOc1ccc(N=C/C=C/c2ccccc2)c(O)c1	-10.1%	-6.2%	40.7%	10.7%	10µM*	-11.8%	x
CCc1n(CC(O)COCc2ccccc2)c2ccccc2[n+]1C (stereo not drawn)	3.6%	-11.2%	3.16µM*	12.5%	-9.0%	x	15.8µM*
Cc1oc(/C=N/NC(=O)CC2(C)OCCO2)cc1Br	6.8%	-9.2%	8.0%	3.5%	-1.0%	-1.5%	x
O=C(CSc1nc(NS(=O)(=O)c2ccccc2)cc(=O)[nH]1)Nc1ccc(Cl)cc1	u	-1.2%	23.7%	-4.1%	u	u	x	APE1 inh-2=-15.7%
COc1ccc(C(=O)Nc2ccc(NC(=O)c3ccccc3)cc2)cc1S(=O)(=O)N1CCOCC1	-4.6%	x	x	7.6%	x	x	x
O=C(COc1ccc(Cl)cc1)N1CCN(Cc2ccc3c(c2)OCO3)CC1	-7.6%	-5.6%[25.9 µM]	22.4µM*!	16.5%	-0.6%	-8.0%	9.0%[0.0121 µM]
C[n+]1cc2c3c(ccc2c2ccc4cc5c(cc4c21)OCO5)OCO3	-2.3%	0.5%	14.1µM*!	0.8%	u	x	25.1µM*
CC(=O)N[C@@H](Cc1ccc(O)cc1)C(=O)N[C@H](C(=O)N[C@@H](C)C(=O)N[C@H](C#N)CC(=O)O)C(C)C	x	x	x	-40.4%	x	1.6%	x
